High-throughput results as filed in PubChem.
An excerpt weighted towards active compounds, which were near 21% of everything screened.
CYP2C9 inhib – blocks human cytochrome P450 2C9; P11712; CYP2C9 Supersomes, luciferin-H conversion, luminescence; inhibition, % at 5 µM; 20% of 96,000 active;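 active = blocking of liver enzyme CYP2C9 beyond about 50% at 5 µM, limit read from the data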
Target sequence (P11712 whole entry, looked up): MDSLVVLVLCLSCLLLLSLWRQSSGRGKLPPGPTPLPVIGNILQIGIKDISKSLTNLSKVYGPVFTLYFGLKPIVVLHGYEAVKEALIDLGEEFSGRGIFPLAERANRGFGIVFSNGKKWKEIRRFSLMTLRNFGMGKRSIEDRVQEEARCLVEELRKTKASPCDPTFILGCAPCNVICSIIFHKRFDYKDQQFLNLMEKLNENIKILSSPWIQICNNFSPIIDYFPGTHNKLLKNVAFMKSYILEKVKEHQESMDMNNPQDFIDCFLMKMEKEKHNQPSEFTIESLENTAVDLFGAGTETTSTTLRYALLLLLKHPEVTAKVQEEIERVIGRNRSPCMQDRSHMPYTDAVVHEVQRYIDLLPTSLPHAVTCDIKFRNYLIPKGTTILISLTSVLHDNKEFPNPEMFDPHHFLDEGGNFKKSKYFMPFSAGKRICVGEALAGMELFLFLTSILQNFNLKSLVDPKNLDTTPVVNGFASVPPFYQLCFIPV
MRP resist rev – reverses drug resistance mediated by MRP. 0.04% of 85,000 active. differential viability (reversal), % at 10 µM. H69AR cells + 2 uM doxorubicin, CellTiter-Glo, 72 h;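 active = viability drop by adding the cancer drug above about 55%, with treated viability meeting a 40% cutoff, limit read from the data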;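 note: viability without doxorubicin minus viability with 2 µM doxorubicin for each compound; larger differential means the compound sensitizes cells more to doxorubicin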
MRP-1 activ – MRP-1 activation; AID 799; viability increase, % at 10 µM; 0.61% of 140,000 active; H69AR cells + doxorubicin, viability rescue, CellTiter-Glo;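 active = viability gain under doxorubicin at or above a set limit, the compound median plus 3 SD, cut at about 4.7% in these data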;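 note: MRP-1 overexpressing cells given doxorubicin 25 µM after compound pretreatment; 18-22 h compound pretreatment then 72 h with doxorubicin before readout; 0% = doxorubicin-only wells and 100% = vehicle-treated cells without doxorubicin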
CYP2C9 activ – activators of human CYP2C9 | recombinant CYP2C9, luciferin-H conversion, luminescence; active compounds read high; factor 1 = untreated enzyme, 0 = blocked | 1.4% of 96,000 active | activation factor at 5 µM | P11712;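 active = activation factor of 2 or more for CYP2C9 at a 5 µM dose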;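 note: 0 = sulfaphenazole-blocked wells and 1 = vehicle-only wells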
CYP2C19 inhib – blocks human cytochrome P450 2C19; P33261; CYP2C19 Supersomes, luciferin-H EGE luminescence, 30 min; inhibition, % at 5 µM; 21% of 96,000 active;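 active = CYP2C19 inhibition above a set limit at 5 µM in the primary screen, cut at about 50% in these data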;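 note: plate controls were negative control wells for no effect and 2.5 mM tranylcypromine positive control for full effect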
CYP2C19 act – cytochrome P450 2C19 (human) activation; activation factor at 5 µM; recombinant CYP2C19, luciferin-H EGE luminescence; active compounds read high; 0 = fully inhibited enzyme, 1 = untreated enzyme; P33261; 96,000 tested, under 10 active;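 active = activation factor of at least 2 at 5 µM in the primary screen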;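 note: 0 = wells with 2.5 mM tranylcypromine and 1 = vehicle-only wells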
* hit, by the source's call.

Screening CCOC(=O)Cn1nnnc1C(CC)N(Cc1cccs1)Cc1cc2cc(C)ccc2[nH]c1=O (stereo unspecified) returned CYP2C9 inhib 85*, MRP resist rev 30, MRP-1 activ -3, CYP2C9 activ 0.2, CYP2C19 inhib 95* and CYP2C19 act 0.1.
`CCc1cc2c(NCc3ccco3)ncnc2s1` gave CYP2C9 inhib 41, MRP resist rev 18, MRP-1 activ -3, CYP2C9 activ 0.6, CYP2C19 inhib 50* and CYP2C19 act 0.5.
For O=C(CNC(=O)c1cccs1)NC1=NCCS1 the results were CYP2C9 inhib -3, MRP resist rev -3, MRP-1 activ -1, CYP2C9 activ 1, CYP2C19 inhib 11 and CYP2C19 act 0.9.
Screening Cc1cc(C(=O)Nc2sc3c(c2C#N)CCC(C)C3)no1 (stereo unspecified) returned CYP2C9 inhib 76*, MRP resist rev -24, MRP-1 activ -1, CYP2C9 activ 0.2, CYP2C19 inhib 6 and CYP2C19 act 0.9.
`CCOC(=O)CC(=O)CSc1nc2sc(C)cc2c(=O)n1Cc1ccco1` gave CYP2C9 inhib 43, MRP resist rev 8, MRP-1 activ -1, CYP2C9 activ 0.6, CYP2C19 inhib 12 and CYP2C19 act 0.9.
Brc1cccc(/C=N\n2cnnc2)c1 was read as CYP2C9 inhib 8, MRP resist rev -5, MRP-1 activ 1, CYP2C9 activ 0.9, CYP2C19 inhib 38 and CYP2C19 act 0.6.
Screening CCOCc1nnc(NC(=O)c2ccco2)s1 returned CYP2C9 inhib -9, MRP resist rev -2, MRP-1 activ -2, CYP2C9 activ 1.1, CYP2C19 inhib -8 and CYP2C19 act 1.1.
For COc1cc([N+](=O)[O-])ccc1N/C=C/C(=O)c1cccs1 the results were CYP2C9 inhib 17, MRP resist rev -6, MRP-1 activ -2, CYP2C9 activ 0.8, CYP2C19 inhib 24 and CYP2C19 act 0.8.
Screening CC(C)(C)NC(=O)C(c1ccsc1)N(CCc1ccccc1)C(=O)Cn1nnc2ccccc21 (stereo unspecified) returned CYP2C9 inhib -13, MRP-1 activ -2, CYP2C9 activ 1.1, CYP2C19 inhib -6 and CYP2C19 act 1.1.
O=C(O)COc1ccccc1C1C2C(=O)N(c3ccc(F)cc3)C(=O)C2ON1c1ccccc1 (stereo unspecified) was read as CYP2C9 inhib 54*, MRP resist rev 1, MRP-1 activ -3, CYP2C9 activ 0.5, CYP2C19 inhib 38 and CYP2C19 act 0.6.
Screening COc1ccc(OC)c(-c2cc(C(=O)NCc3ccco3)no2)c1 returned CYP2C9 inhib -191, MRP resist rev 4, MRP-1 activ -4, CYP2C9 activ 2.9*, CYP2C19 inhib 9 and CYP2C19 act 0.9.
Screening COc1ccc2c(c1)CC(C1(O)C(=O)N(C)c3ccccc31)C2=O (stereo unspecified) returned CYP2C9 inhib 22, MRP resist rev 12, MRP-1 activ -1, CYP2C9 activ 0.8, CYP2C19 inhib 77* and CYP2C19 act 0.2.
Cc1cc2c(cc(C(=O)OC(C(=O)NCc3ccco3)C(C)C)n2C)o1 (stereo unspecified) was read as CYP2C9 inhib 47, MRP resist rev 3, MRP-1 activ 0, CYP2C9 activ 0.5, CYP2C19 inhib 66* and CYP2C19 act 0.3.
CCOC(=O)c1sc(Nc2ccc(C)cc2C)nc1C was read as CYP2C9 inhib 88*, MRP resist rev 6, MRP-1 activ 2, CYP2C9 activ 0.1, CYP2C19 inhib 17 and CYP2C19 act 0.8.
Screening O=C(O)C1C2CCC(O2)C1C(=O)Nc1ccc(O)cc1 (stereo unspecified) returned MRP-1 activ -2.
`Cc1ccc(OCC(=O)N/N=C\c2ccncc2)c(C)c1` gave MRP-1 activ -3.
CCn1cc(C(=O)NCc2ccc3c(c2)OCO3)c(=O)c2cc(F)c(N3CCN(C(=O)c4ccco4)CC3)cc21 was read as CYP2C9 inhib 58*, MRP resist rev 0, MRP-1 activ -2, CYP2C9 activ 0.4, CYP2C19 inhib 23 and CYP2C19 act 0.8.
For CN(CC(=O)NCCC1=CCCCC1)S(=O)(=O)c1ccc2c(c1)CCC(=O)N2 the results were CYP2C9 inhib 32, MRP resist rev 18, MRP-1 activ -2, CYP2C9 activ 0.7, CYP2C19 inhib 4 and CYP2C19 act 1.
